Assay results published in ChEMBL document CHEMBL3988442, “University of Dundee, Small-Polar-MMV Screening Library” (2021).
In all, about 48,000 compounds went through this assay and about 13,000 (27%) showed an effect of 50% or more. The list shows a part of the results.

system: Wolbachia pipientis; assay: Anti-Wolbachia Cell-Based Screen; assay type: functional; design: scale not given: in the data most compounds retested in dose-response had high values; conditions: 5 µM

Structure (SMILES)	Percent Effect
c1cnc(N2CCOCC3(CCN(c4cnccn4)CC3)C2)nc1	-29.45%
Cc1cc(C(=O)NCCn2nc3ccccn3c2=O)[nH]n1	-11.84%
COc1cccc(CNC(C)c2ccc(-n3ccnc3)cc2)c1OC.Cl (stereo not given)	1.707%
CC(C)Oc1ncccc1CNC(=O)N1CCC(C(N)=O)C1 (stereo not given)	-8.219%
CN(C)C(=O)N[C@@H]1CN(S(C)(=O)=O)[C@@H]2CCCO[C@@H]21	-12.16%
COc1ccc(CC(=O)N2CCCCC2Cn2cc(C)cn2)cc1F (stereo not given)	102.6%
CC(=O)N1CCN(C)CC(COCc2ccccc2)C1 (stereo not given)	-1.846%
Cc1cc(C2CCCN2C(=O)COc2ccc(CC#N)cc2)no1 (stereo not given)	-10.78%
COCc1cccc(NC(C(N)=O)c2ccc(Br)cc2)c1 (stereo not given)	31.5%
O=C(NCC1CCCCO1)c1ccc(-c2ccco2)[nH]c1=O (stereo not given)	3.575%
CCNC(=O)NC(=O)CSC(C)c1ccccc1F (stereo not given)	-4.407%
CCc1csc(CNC(=O)C(CC)n2cccn2)n1 (stereo not given)	-1.307%
Cc1n[nH]c(C)c1-c1cc(-c2ccc[nH]2)nc(N)c1C#N	119.5%
N#CCCN(Cc1cccnc1)C(=O)c1ccn(-c2ccccc2)n1	1.241%
CN1CCC(c2nnc3ccc(C(=O)N4CCCCC4)cn23)C1.O=C(O)C(F)(F)F (stereo not given)	-6.443%
N#Cc1c(Cl)nsc1NCCCN1C(=O)COc2ccccc21	-8.12%
O=C1CCNc2cc3c(cc2CN1Cc1ccco1)OCO3	103.2%
Cc1nn(C)c(Oc2ccc(Cl)cc2)c1CN1CCC(CN)C1 (stereo not given)	-7.014%
CN(Cc1nc2ccccc2[nH]1)C(=O)CN(C)c1ccccc1	-21.88%
CCN(CC)S(=O)(=O)N1CCCC(c2ccc(C(=O)O)cc2)C1 (stereo not given)	-2.613%
Cc1cnccc1-n1nc(C(C)C)nc1CCc1cnccn1	-10.93%
O=C(c1ccccn1)N1CCC2(CNS(=O)(=O)c3cnccc3O2)C1 (stereo not given)	119.5%
O=C(NCC1CC1)[C@@H]1CCO[C@@H]2CCN(c3ncccn3)C[C@@H]21.O=C(O)C(F)(F)F	-3.49%
O=C(NCCc1ccccc1)C1CCCN(c2ccc3nncn3n2)C1 (stereo not given)	7.633%
NC(=O)c1cc(C2CCCN(C(=O)CCc3cscn3)C2)n[nH]1 (stereo not given)	0.5679%
C=Cc1ccc(C(=O)NC2CCCc3nc(N(C)C)ncc32)cc1 (stereo not given)	4.134%
CNC(=O)[C@@H](c1ccccc1F)N1CCC[C@H]1C(=O)NC1CCCC1.Cl	0.555%
O=C(c1ccc(Cl)s1)N1CCCn2nc(CN3CC[C@H](F)C3)cc2C1	0.8139%

Structure (SMILES)	Percent Effect
CCOc1ccc(NC(=O)N2CCOC(C(N)=O)C2)cc1C (stereo not given)	95.69%
COC(=O)c1cccc(C(=O)N2CCN(c3ccccc3F)CC2)n1	5.907%
CNC(=O)CN1CCN(C(=O)Nc2ccc(C)s2)CC1	-4.084%
COC(=O)CC(NC(=O)CCn1cccn1)c1ccc(C)cc1 (stereo not given)	-17.18%
CC(C)(C)OC(=O)N1CC(CC(=O)NCc2ccsc2)C1	-134.2%
CNC(=O)c1cnc2n1CCN(C(=O)Cc1ccccn1)C2	-2.51%
O=C(NCCC(O)c1cccs1)c1ccc(Br)o1 (stereo not given)	-2.242%
CC[C@@]1(O)CCN(C(=O)CCc2cnn(C)c2)C[C@H]1O	-7.505%
Cc1nc(-c2ccsc2)ccc1C(=O)N1CCn2c(C)nnc2C1	-2.134%
Cc1cc(C(=O)N2CCCC2)ccc1NCCO	-9.298%
COc1ccnc(N2CCC3(CC2)[C@H](O)C[C@@H]3OCCN(C)C)n1	-4.525%
CC(CNC(=O)c1ccc(F)cc1Cl)N1CCCC1 (stereo not given)	2.022%
O=C(c1ccc2c(c1)[nH]c(=O)n2C1CCCC1)N1CCSCC1	1.159%
O=C(NCc1ccccc1CN1CCC(O)CC1)Nc1ccccc1	6.714%
NC(=O)[C@H]1CCCN(c2nccc(-c3ccncc3)n2)C1	103.3%
CN(C)C(=O)CN1CCc2ncnc(C3CC3)c2CC1	106.4%
O=C(O)Cc1cnc(-c2c(Cl)cccc2Cl)s1	122.5%
OCCC1CN(C2CCC2)CCN1C1CCCC1 (stereo not given)	7.142%
COCCNC(=O)c1sc(Nc2ccc(Cl)cn2)nc1C	19.38%
O=C(NCc1ccccc1CN1CCCCCC1)Nc1nncs1	-11.94%
Cc1nc2sccn2c1CNc1cc(C(=O)O)ccc1F	-0.08043%
CCCC(=O)NCCc1nc(N(C)C)ncc1-c1ccncc1	150.4%
CC1(C)OCC2(CO1)CN(C(=O)c1ccccc1Cl)C2	5.486%
Cc1cccc(C(C(=O)N2CCN(C(=O)c3ccc[nH]3)CC2)N(C)C)c1 (stereo not given)	8.522%
COc1cccc2ccc(CN3CCN(c4ncccc4C)CC3)nc12	2.179%
Cn1ccnc1CN1CCCC1Cn1cccn1 (stereo not given)	107.8%
O=C(CCc1nc2ccccc2[nH]1)NC1CCOC2(CCOCC2)C1 (stereo not given)	103.6%
